Reference: PubChem BioAssay (NCI)
The panel holds about 83,000 compounds, 20% with a hit somewhere; the sample as a whole holds those more often.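 A percent growth of 40 corresponds to 60% growth inhibition; 0 means no net growth; -100 means all cells died. Active threshold: below 10.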 Values without a mark were called inactive. Active and inactive are the calls of the source.

Key:
Experiment in all cases: NCI-60 one-dose screen, 48 h (100 = growth as untreated, 0 = no growth, -100 = all killed)
Details in all cases: 10 µM
[1] = system: SK-MEL-2 melanoma
[2] = system: EKVX NSCLC
[3] = system: SN12C renal
[4] = system: UO-31 renal
[5] = system: TK-10 renal
[6] = system: ACHN renal
[7] = system: CAKI-1 renal
[8] = system: A498 renal
[9] = system: CCRF-CEM leukemia

Row | SMILES | growth [1] | growth [2] | growth [3] | growth [4] | growth [5] | growth [6] | growth [7] | growth [8] | growth [9]
1 | Cc1ccc(NC(=O)c2ccc(-n3c(=O)[nH]c4ccccc4c3=O)cc2)cc1 | 97.8% | 84.8% | 69.4% | -16.8% (active) | 96.3% | 68.3% | 88.4% | 107% | 60.7%
2 | COc1ccccc1NCc1ccc(CO)n1-c1ccc(C)cc1 | 104% | 98.9% | 86.8% | 60.3% | 107% | 93.3% | 79.9% | 123% | 86.3%
3 | CC(=O)NCC1=C(C)C=C2C(=O)[C@](C)(O)C3(CC3)C(C)=C21 | -74.7% (active) | -26.1% (active) | -74.7% (active) | -32.2% (active) | -6.87% (active) | -37.4% (active) | -31.6% (active) | -70.4% (active) | 51.9%
4 | CCN1CCN(c2ccc(NC(=O)Nc3ccc(-c4cc(C(=O)NC)c5ncccc5n4)cc3)cc2C(F)(F)F)CC1 | -72.8% (active) | -100% (active) | -96.5% (active) | -100% (active) | -98.9% (active) | -100% (active) | -100% (active) | -98.4% (active) | -52.5% (active)
5 | COc1ccc(-c2nc(S(=O)(=O)c3ccc(C)cc3)c(S(C)(=O)=O)o2)cc1 | -62.4% (active) | 36.8% | -73.3% (active) | -100% (active) | -100% (active) | -100% (active) | -100% (active) | 116% | -50.5% (active)
6 | CN1CCN(c2ccc(Nc3nc(NCCCNC(=O)c4ccccc4)c4sccc4n3)cc2)CC1 | 114% | 89.9% | 84.4% | 74.9% | 117% | 60.1% | 72.5% | 141% | 25.2%
7 | CCN(CC)CCOc1ccc(C(=C(C)c2ccccc2)c2ccc(OCCN(CC)CC)cc2)cc1 | -75.8% (active) | 35.3% | 56.9% | -41.6% (active) | -9.31% (active) | -13.3% (active) | 8.81% (active) | 78.5% | -27.2% (active)
8 | COc1cc(Cn2c(C(F)(F)F)cc3c(Cl)ncnc32)ccn1 | -81.7% (active) | 73% | 51.3% | 68.3% | 97.1% | 74.8% | -57.6% (active) | 103% | -14.3% (active)
9 | c1ccc(C(=C(c2ccc(OCCN3CCCCC3)cc2)c2ccc(OCCN3CCCCC3)cc2)C2CCCC2)cc1 | -90.2% (active) | 21.4% | -8.67% (active) | 89.5% | 16.6% | 80.3% | 76.1% | 102% | -60.4% (active)
10 | COc1ccc2[nH]c(O)c(N=NC(=O)COc3ccc(NC(=O)Nc4ccc(Cl)c(Cl)c4)cc3)c2c1 | 14.5% | 31.9% | -42% (active) | 111% | 15.5% | 57% | 60.7% | -1.89% (active) | 20.8%
11 | CC1(C)CC[C@]2(C(=O)Nc3ccccc3)CC[C@]3(C)C(=CC[C@@H]4[C@@]5(C)CC[C@H](N)C(C)(C)[C@@H]5CC[C@]43C)[C@H]2C1 | 107% | 90.5% | 87.7% | 71.5% | 107% | 90.3% | 79.9% | 131% | 32.6%
12 | C=C1CC[C@H](C(=C)C)[C@H]2C=C(C)C(=O)C3=C(C(=O)[C@@](C)(O)C3)[C@H]12 | -88.6% (active) | -78.5% (active) | -50.8% (active) | -99.8% (active) | -97% (active) | -98.3% (active) | -78.9% (active) | -93.2% (active) | -5.05% (active)
13 | CCCCCc1ccc(S(=O)(=O)Nc2cc(-c3csc(N(C)C(C)=O)n3)ccc2N2CCN(C)CC2)cc1 | 24.2% | 65.4% | 14.1% | 33.1% | 47.3% | 13.7% | 38.9% | 104% | -27.5% (active)
14 | C=C(C)[C@@H]1CC[C@]2(C)[C@H](CC=C3[C@@H]4CC(C)(C)CC[C@]4(C(=O)N4CCOCC4)CC[C@]32C)[C@@]1(C)CCCN | -92.1% (active) | -84.1% (active) | -89.1% (active) | -100% (active) | -95.7% (active) | -100% (active) | -96.3% (active) | -89.5% (active) | -57.2% (active)
15 | O=C(NCCCCC(c1ccc(F)cc1)c1ccc(F)cc1)NCCCc1cccnc1 | -1.41% (active) | 27.4% | 23.9% | 26.2% | 46.2% | 37.5% | 29.8% | 84.2% | -25.4% (active)
16 | CN1CCN(c2ccc(Nc3nc(NCCNC(=O)c4ccc(C(F)(F)F)cc4)c4sccc4n3)cc2)CC1 | -41.9% (active) | 59.7% | 73.6% | 4.76% (active) | 12% | 10.7% | 22.5% | 69% | -31.1% (active)
17 | Cc1ccc(S(=O)(=O)c2nc(-c3ccccc3)oc2S(=O)(=O)CC(=O)N2CCCC2)cc1 | -50.6% (active) | 5.22% (active) | -85% (active) | -100% (active) | -99.7% (active) | -100% (active) | -100% (active) | 90.1% | -64.4% (active)
18 | O=C(Nc1ccncc1)c1ccc(-n2c(=O)[nH]c3ccccc3c2=O)cc1 | 91.9% | 94.2% | 90.5% | 87.3% | 103% | 96.2% | 87.3% | 114% | -31.5% (active)
19 | CC(=C(c1ccc(OCCCN(C)C)cc1)c1ccc(OCCCN(C)C)cc1)c1ccccc1 | -86.5% (active) | -96.1% (active) | -96.8% (active) | -99.9% (active) | -92% (active) | -99.2% (active) | -100% (active) | -86.4% (active) | -65.9% (active)
20 | CC(=C(c1ccc(OCCN2CCCCC2)cc1)c1ccc(OCCN2CCCCC2)cc1)c1ccccc1 | 20.2% | 73.6% | 68.6% | 2.17% (active) | 70.4% | 12.7% | 33.7% | 136% | -19.2% (active)
21 | CN1CCN(c2ccc(Nc3nc(NCCCNC(=O)c4ccc(Cl)cc4)c4sccc4n3)cc2)CC1 | 113% | 88.3% | 74.5% | 67.3% | 115% | 73.1% | 79.9% | 136% | 34.8%
22 | C=C(C)[C@@H]1CC[C@]2(COP(=O)(OCC)OCC)CC[C@]3(C)[C@H](CC[C@@H]4[C@@](C)(CCCN)[C@H](C(=C)C)CC[C@]43C)[C@@H]12 | 27.2% | 21.6% | 14.7% | 16.7% | 57.4% | 22.3% | 19.5% | 61.1% | 2.27% (active)
23 | Cc1ccc(C(C)C)cc1NC(=O)c1ccccc1O | 25.4% | 49.7% | 37.8% | 16.6% | 69.4% | 44.7% | 32.3% | 67.8% | 24.5%
24 | COc1ccc2[nH]c(O)c(N=NC(=O)c3cc(-c4ccc(C)cc4)nc4ccccc34)c2c1 | 111% | 97.6% | 92.1% | 69.9% | 117% | 81% | 95.5% | 126% | 52.1%
25 | COC1CC(Cn2cc(COc3ccc4ccc(=O)oc4c3)nn2)C(OCc2ccccc2)C(OCc2ccccc2)C1OCc1ccccc1 (configuration not stated) | 114% | 90.7% | 106% | 71.7% | 110% | 105% | 84% | 116% | 87%
26 | CCN1CCN(c2ccc(NC(=O)Nc3ccc4c(c3F)CCN4c3ccnc(C(=O)NC)c3)cc2C(F)(F)F)CC1 | 99.6% | -76.9% (active) | 104% | 85.3% | 118% | 54.9% | -87.9% (active) | 142% | -42.3% (active)
27 | CC(=O)c1ccc(NC(=O)NCn2c(=O)[nH]c3ccccc3c2=O)cc1 | 106% | 92.5% | 94.2% | 73.7% | 105% | 99.2% | 91.2% | 98.1% | 91.6%
28 | COc1ccc(C(C)=C(c2ccc(OCCCN(C)C)cc2)c2ccc(OCCCN(C)C)cc2)cc1 | -92.8% (active) | -85.1% (active) | -94.2% (active) | -99.4% (active) | -97.7% (active) | -100% (active) | -100% (active) | -85.2% (active) | -81.2% (active)
